Measurements as given in PubChem BioAssay (NCATS).
Records with an inconclusive call do not appear. Activity calls are given as the source filed them. Calls follow the shape of the dose curve; as a rule, active = well fitted curve in the direction sought with a large enough effect; inconclusive = small, poorly fitted or top-dose-only effect, or another doubt; inactive = no such curve, though single readings can be large; an effect the other way counts as inactive or inconclusive.

Key:
[1] = qHTS of pediatric cancer cell lines to identify multiple opportunities for drug repurposing: Primary screen for NB1643 cells (AID 1347099); also: nearly all actives have a fitted effect of over 50% in size
Summary of the method: (§1)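 Cells seeded at 500-1,000 cells/well in growth media, rested 5 hours at 37 degrees C, 5% CO2, then dosed; MIPE compounds at 11-point (from 0.78 nM) and NPC at 8-point (from 0.59 nM) final concentrations. Viability by CellTiter-Glo luminescence after 48 hours.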

[2] = qHTS of pediatric cancer cell lines to identify multiple opportunities for drug repurposing: Primary screen for LAN-5 cells (AID 1347100)
Summary of the method: (§2)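 Cells (500-1,000/well) rested 5 h, then received compounds for 48 h; metabolically active cells were measured by CellTiter-Glo luminescence. Final concentrations spanned up to 46 µM (MIPE, 11-point) or 0.59 nM-46 µM (NPC, 8-point) in primary screens, 11-point in follow-ups.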

[3] = qHTS of pediatric cancer cell lines to identify multiple opportunities for drug repurposing: Primary screen for BT-12 cells (AID 1347101); also: nearly all actives have a fitted effect of over 25% in size
Summary of the method: as §2

[4] = qHTS of pediatric cancer cell lines to identify multiple opportunities for drug repurposing: Primary screen for Rh18 cells (AID 1347102); also: nearly all actives have a fitted effect of over 65% in size
Summary of the method: as §2

[5] = qHTS of pediatric cancer cell lines to identify multiple opportunities for drug repurposing: Primary screen for OHS-50 cells (AID 1347103); also: nearly all actives have a fitted effect of over 40% in size
Summary of the method: as §2

[6] = qHTS of pediatric cancer cell lines to identify multiple opportunities for drug repurposing: Primary screen for RD cells (AID 1347104); also: nearly all actives have a fitted effect of over 55% in size
Summary of the method: as §1

[7] = qHTS of pediatric cancer cell lines to identify multiple opportunities for drug repurposing: Primary screen for MG 63 (6-TG R) cells (AID 1347105); also: nearly all actives have a fitted effect of over 50% in size
Summary of the method: as §1

[8] = qHTS of pediatric cancer cell lines to identify multiple opportunities for drug repurposing: Primary screen for control Hh wild type fibroblast cells (AID 1347106); also: nearly all actives have a fitted effect of over 55% in size
Summary of the method: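 Cells (500-1,000/well) in growth media were settled 5 h at 37 degrees C, then given compounds for 48 h. Viability was read as CellTiter-Glo luminescence. Primary runs used MIPE at 11 points (0.78 nM-46 µM) and NPC at 8 points (0.59 nM-46 µM); follow-ups used 11 points.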

[9] = qHTS of pediatric cancer cell lines to identify multiple opportunities for drug repurposing: Primary screen for Rh30 cells (AID 1347107); also: nearly all actives have a fitted effect of over 75% in size
Summary of the method: as §2

[10] = qHTS of pediatric cancer cell lines to identify multiple opportunities for drug repurposing: Primary screen for SK-N-SH cells (AID 1347098); also: nearly all actives have a fitted effect of over 65% in size
Summary of the method: as §2

Measured: Potency
Potency is read from the fitted curve at half-maximal effect.

CS(=O)(=O)c1ccc(C2=C(c3ccccc3)C(=O)OC2)cc1
inactive: [1] | [2] | [3] | [4] | [5] | [6] | [7] | [8] | [9]

COc1ccc(C=CC(=O)Nc2ccccc2C(=O)O)cc1OC
inactive: [2] | [3] | [4] | [5] | [7] | [8]
active: [1] 5.9 µM

C[C@@H]1C[C@H]2[C@@H]3CCC4=CC(=O)C=C[C@]4(C)[C@@]3(F)[C@@H](O)C[C@]2(C)[C@@]1(O)C(=O)CO
inactive: [1] | [2] | [3] | [4] | [5] | [6] | [8] | [9]

CO[C@@H]1C(N(C)C(=O)c2ccccc2)C[C@H]2O[C@]1(C)n1c3ccccc3c3c4c(c5c6ccccc6n2c5c31)C(=O)NC4=O (stereo partly specified)
active: [10] 6.07 µM | [7] 1.48 µM
inactive: [5] | [9]

CNC1[C@H](O)C(O[C@@H]2C(O)C(O[C@H]3O[C@H]([C@@H](C)NC)CC[C@H]3N)[C@@H](N)C[C@H]2N)OC[C@]1(C)O (stereo partly specified)
inactive: [1] | [2] | [3] | [4] | [5] | [6] | [8] | [9]

COc1cc([C@H]2Oc3cc([C@H]4Oc5cc(O)cc(O)c5C(=O)[C@H]4O)ccc3O[C@H]2CO)ccc1O
active: [1] 23.5 µM

C[C@@]1(C(=O)Nc2ccc(F)nc2)CCCN1c1nc(Nc2cc(C3CC3)[nH]n2)c2cccn2n1
active: [1] 0.0935 µM | [2] 0.0264 µM | [4] 16.6 µM | [5] 0.968 µM | [7] 11.8 µM
inactive: [3]

Cc1ccc(C(=O)N(CCCN)[C@@H](c2oc3cc(Cl)ccc3c(=O)c2Cc2ccccc2)C(C)C)cc1
inactive: [1] | [7] | [9]
active: [2] 0.001 µM | [3] 0.001 µM | [4] 26.4 µM | [5] 0.001 µM

CCCCCCOC(=O)N=C(N)c1ccc(NCc2nc3cc(C(=O)N(CCC(=O)OCC)c4ccccn4)ccc3n2C)cc1
inactive: [10] | [4] | [7] | [8] | [9]

OC[C@H]1O[C@@H](OCCc2ccc(O)cc2)[C@H](O)[C@@H](O)[C@H]1O
inactive: [1] | [2] | [3] | [4] | [7] | [9]

COc1ccc(-c2nc3ccc(C4=NNC(=O)CC4C)cc3[nH]2)cc1 (stereo unspecified)
active: [10] 15.4 µM
inactive: [7] | [8] | [9]

NC(=O)c1ccc(N(C(N)=O)c2c(F)cccc2F)nc1-c1ccc(F)cc1F
inactive: [1] | [2] | [3] | [4] | [6] | [7] | [8] | [9]

Cc1ccccc1C(C(=O)NC1CCCCC1)N(C(=O)CNc1ccc(C#N)cc1)c1cccc(F)c1 (stereo unspecified)
inactive: [1] | [2] | [3] | [4] | [6] | [7] | [9]

Cc1cc2nc3c(=O)[nH]c(=O)nc-3n(CC(O)C(O)C(O)CO)c2cc1C (stereo unspecified)
inactive: [2] | [3] | [4] | [5] | [6] | [7] | [8] | [9]
active: [1] 23.5 µM

Oc1cc(O)cc(C=Cc2ccc(O)c(O)c2)c1
active: [1] 20.9 µM | [2] 13.2 µM | [3] 24.3 µM | [5] 19.3 µM
inactive: [8]

C[C@@H]1CCO[C@H]2Cn3cc(C(=O)NCc4ccc(F)cc4F)c(=O)c(O)c3C(=O)N12
inactive: [10] | [6] | [7] | [8]

O=C(Nc1ccc(OC(F)(F)F)cc1)c1sccc1NCc1ccnc2ccccc12
inactive: [10] | [4] | [7] | [8] | [9]

CC[C@H](CC#N)OC(=O)N[C@@H](C)c1cccc(NC(=O)Nc2ccc(-c3cnco3)c(OC)c2)c1
inactive: [4]
active: [1] 0.743 µM | [2] 0.662 µM | [3] 0.611 µM | [5] 7.69 µM

COc1cc(Cl)cn2c(-c3cccc(NC4CNC4)n3)cnc12
inactive: [4] | [6] | [8]
active: [1] 10.5 µM | [2] 16.6 µM | [5] 12.2 µM

COc1ccc(-c2cc3nccn3c(Nc3ncccc3C(N)=O)n2)cc1OC
inactive: [7] | [8]
active: [1] 2.35 µM | [2] 1.48 µM | [5] 1.93 µM

CC(C)CN(C[C@H](O)[C@H](Cc1ccccc1)NC(=O)O[C@H]1CCOC1)S(=O)(=O)c1ccc(N)cc1
inactive: [1] | [2] | [4]

CCCCOCCOc1nc(-c2ccc(C(=O)O)c(F)c2)sc1C
active: [5] 0.485 µM
inactive: [1] | [2] | [6] | [8]

COc1cc(N2CCN(C)CC2)ccc1Nc1nc(N)c(C(=O)c2c(Cl)cccc2Cl)s1
inactive: [5] | [7] | [8] | [9]
active: [1] 14.8 µM | [2] 16.6 µM | [6] 29.6 µM

NCc1c[nH]c(=S)n1[C@H]1CCc2c(F)cc(F)cc2C1
active: [1] 9.35 µM | [2] 23.5 µM | [4] 16.6 µM | [6] 33.2 µM

COc1cc2ncnc(Nc3cc(Br)c(O)c(Br)c3)c2cc1OC
active: [1] 1.32 µM | [2] 16.6 µM | [5] 27.3 µM | [6] 0.935 µM
inactive: [4] | [8] | [9]

CCNC(=O)c1noc(-c2cc(C(C)C)c(O)cc2O)c1-c1ccc(CN2CCOCC2)cc1
active: [1] 0.105 µM | [2] 0.105 µM | [5] 0.153 µM | [6] 0.235 µM

CCC[C@H](N[C@@H](C)C(=O)N1[C@@H]2CCCC[C@H]2C[C@H]1C(=O)O)C(=O)OCC
inactive: [1] | [2] | [7] | [8] | [9]

CC(O)=C(C#N)C(=O)Nc1ccc(C(F)(F)F)cc1
inactive: [2] | [4] | [8]
active: [1] 23.5 µM

C=C1c2cccc(O)c2C(O)=C2C(=O)[C@@]3(O)C(O)=C(C(N)=O)C(=O)[C@@H](N(C)C)[C@@H]3[C@@H](O)[C@H]12
inactive: [4] | [5] | [6] | [7] | [8]
active: [1] 23.5 µM | [2] 13.2 µM

CC1=C(CC(=O)O)c2cc(F)ccc2C1=Cc1ccc(S(C)=O)cc1 (stereo unspecified)
inactive: [3] | [9]
active: [1] 7.43 µM | [2] 26.4 µM

Cc1cc(CS(=O)(=O)c2ccccc2)cc(OCc2ccc(CN3CCC[C@H]3CO)cc2)c1
inactive: [2] | [8]
active: [1] 14.8 µM | [6] 5.9 µM

O=C1CCCC(=O)C1C(=O)c1ccc(C(F)(F)F)cc1[N+](=O)[O-]
inactive: [1] | [2] | [3] | [6] | [7] | [8] | [9]

NS(=O)(=O)c1ccc(Nc2nc(OCC3CCCCC3)c3[nH]cnc3n2)cc1
active: [1] 18.7 µM | [2] 16.6 µM
inactive: [3] | [7] | [8]

NC(=O)c1noc([C@H](CCCC2CCCCC2)CC(=O)NO)n1
inactive: [8]
active: [1] 18.7 µM | [2] 14.8 µM | [4] 13.2 µM | [5] 7.69 µM | [9] 18.7 µM

COc1nccc(-c2c(-c3ccc(F)cc3)ncn2C2CCNCC2)n1
inactive: [1] | [2] | [4] | [7]

C[C@]12C=CC(=O)C=C1CC[C@@H]1[C@@H]2[C@@H](O)C[C@@]2(C)[C@@H]1CC[C@]2(O)C(=O)CO
active: [2] 23.5 µM
inactive: [1] | [4] | [5] | [6] | [7] | [8] | [9]

O=C1NC(=O)C(c2cnc3ccccn23)=C1c1cn2c3c(cccc13)CN(C(=O)N1CCOCC1)CC2
inactive: [8]
active: [1] 20.9 µM | [2] 2.96 µM | [7] 0.469 µM

C[C@H]1O[C@@H](n2cc(F)c(=O)[nH]c2=O)[C@H](O)[C@H]1O
active: [1] 18.7 µM | [2] 13.2 µM
inactive: [4] | [5] | [8]

c1cc(OCCN2CCCCC2)cc(-c2n[nH]c3ccc(-c4ncn[nH]4)cc23)c1
active: [1] 5.9 µM | [2] 14.8 µM | [5] 6.85 µM
inactive: [4] | [6] | [7] | [8] | [9]

COc1ccc(Cn2ccc3ccc(C(=O)NO)cc32)cc1
active: [1] 14.8 µM | [2] 20.9 µM
inactive: [4] | [7] | [8]

CCN1CCC(n2cc(CNc3cc(Cl)c4ncc(C#N)c(Nc5ccc(F)c(Cl)c5)c4c3)nn2)CC1
inactive: [8]
active: [1] 18.7 µM | [2] 14.8 µM | [4] 20.9 µM | [5] 17.2 µM | [6] 18.7 µM | [9] 23.5 µM

COc1ccc(-c2ccc3ncc4c(c3c2)n(-c2ccc(N3CCNCC3)c(C(F)(F)F)c2)c(=O)n4C)cn1
active: [1] 0.264 µM | [2] 0.166 µM | [3] 15.3 µM | [6] 0.743 µM | [7] 0.0047 µM | [8] 2.09 µM | [9] 1.87 µM

Fc1ccc(CNc2ncnc3ccc(F)cc23)cc1
inactive: [1] | [2] | [4] | [7] | [8]
active: [5] 6.85 µM

CC(C)[C@H](O)C(=O)N[C@@H](C)C(=O)N[C@@H]1C(=O)N(C)CCc2ccccc21
inactive: [2] | [4] | [8]
active: [1] 20.9 µM

Nc1nc(Cl)nc2c1ncn2[C@@H]1O[C@H](CO)[C@@H](O)[C@H]1F
inactive: [4] | [8] | [9]
active: [1] 3.72 µM | [2] 0.0372 µM | [7] 1.18 µM

CCCCC(C=O)NC(=O)C(CC(C)C)NC(=O)OCc1ccccc1 (stereo unspecified)
active: [1] 26.4 µM
inactive: [2] | [7] | [8]

O=C1C(c2c(O)[nH]c3ccccc23)=Nc2ccccc21
inactive: [1] | [2] | [4]

CC(C)C[C@@H](C(=O)N[C@H](C(=O)OC1CCCC1)c1ccccc1)[C@H](O)C(=O)NO
inactive: [8]
active: [1] 18.7 µM | [2] 16.6 µM | [5] 21.7 µM
